HCV inhibitor: blocks hepatitis C virus. Huh7.5.1 HCVcc-Cre infection, luciferase reporter, 44 h. Potency, µM (highest dose often 41.8 µM), without a hit: at the highest dose activity change, negative = inhibition, actives largely listed as inhibitors. 3.4% of 340,000 active; active means well fitted inhibition curve with a large enough effect; inconclusive means small, poorly fitted or top-dose-only effect, or another doubt; inactive means no such curve, though single readings can be large or run the other way; further: potency means the concentration at half of the fitted maximal effect; on the % scale 0 is the no-effect control and ±100 the full control effect
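Infectious HCV cell culture screen: compound-treated cells (1,000/well, pre-plated 4 h) are infected with HCVcc-Cre at roughly 0.5 moi and grown 44 h. Infection is quantified by luciferase signal after 15 min substrate incubation at room temperature.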
SARS PLpro yeast: SARS-CoV PLP inhibition in yeast; 0.19% of 330,000 active; S. cerevisiae expressing SARS-CoV PLpro, growth rescue; Potency, µM (highest dose often 32.9 µM), without a hit: at the top dose activity, positive = growth rescue, hits mostly activators; calls by dose curve; further: potency means the concentration at half of the fitted maximal effect; 0% is about no effect; nearly all actives have a fitted effect of over 55% in size
Lassa entry inh: inhibitors of Lassa virus binding or cell entry. AID 540256. Potency, µM (doses to about 37.9 µM), for inactives: at the top dose activity change, negative = inhibition, most hits filed as inhibitors. 1.2% of 300,000 active. Lassa virus pseudotype entry inhibition, cell reporter; calls by dose curve; tested in HEK293 cells; further: potency means the concentration at half of the fitted maximal effect; on the % scale 0 is the no-effect control and ±100 the full control effect; nearly all actives have a fitted effect of over 50% in size
Marburg entry inh: Marburg virus entry inhibition. Marburg virus pseudotyped entry inhibition, cell reporter. Potency, µM (series often up to 37.8 µM), inactives show at the highest dose activity change, negative = inhibition, hits mostly inhibitors. 1.8% of 300,000 active; calls by dose curve; tested in HEK293 cells; further: potency means the concentration at half of the fitted maximal effect; on the % scale 0 is the no-effect control and ±100 the full control effect
FMDV antiviral: foot and mouth disease virus antiviral activity; FMDV antiviral cell-based qHTS; Potency, µM (doses to about 57.9 µM), inactives show at the highest dose activity change, negative = inhibition, hits mostly inhibitors; 1.2% of 410,000 active; AID 1159524; calls by dose curve; tested in HEK293T cells; further: read-out not given here; potency means the concentration at half of the fitted maximal effect; on the % scale 0 is the no-effect control and ±100 the full control effect; nearly all actives have a fitted effect of over 45% in size
HCMV antiviral: human cytomegalovirus inhibition; HFF cells, HCMV-luciferase reporter, 72 h; active compounds read low; activity change, negative = inhibition, % at 57.5 µM; 4.5% of 410,000 active; in the data active means activity change below about -60%; inconclusive means no clear call, values can overlap the other calls; inactive means above about -39%; further: on the % scale 0 is the no-effect control and ±100 the full control effect
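Inhibition of viral replication was scored as loss of reporter luminescence in HFFs infected with HCMV-luciferase (MOI 1 PFU/cell) for 72 h; compounds tested at 2 doses, normalized to buffer and Salinomycin controls.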
* = called active by the depositor; ? = inconclusive; . = no result shown; [ ] = remark or other dose. The list is not random: actives were taken first. Their share in the collection is about 8%.

SMILES	HCV inhibitor	SARS PLpro yeast	Lassa entry inh	Marburg entry inh	FMDV antiviral	HCMV antiviral
Cc1ccc(C)c(Cn2nnc3c(=O)[nH]c(C(=O)NCc4ccco4)nc32)c1	.	2%	-18%[14.3 µM]	-17%	-11%	-10
O=C(Nc1ccccc1)NC1CC2CCC(C1)N2 (stereo unspecified)	3%	-8%	1%	1%	-14%	13
O=C(Nc1ncccn1)c1cccc(F)c1	14%	0%	.	.	1%	-76*
O=Nc1ccc(O)c2ncccc12	?	0%	.	.	?	-98*
COC(=O)c1ccccc1NC(=O)C1CC=CCC1C(=O)O (stereo unspecified)	15%	1%	2%	30%	9%	-60*
CCOc1ccc(-c2csc(/C(C#N)=C\c3ccc(O)c([N+](=O)[O-])c3)n2)cc1	?	25%	?	?	22µM*	-30
COc1ccc(-c2cc(C(=O)N3CCc4c(cnc(C)c4CNC(=O)c4ccsc4)C3)[nH]n2)cc1	.	.	.	.	-13%	.
CS(=O)(=O)N(CC(O)CON=C1c2ccccc2-c2ccccc21)c1ccc(F)cc1 (stereo unspecified)	?	.	4%	?	.	-20
CCOC(=O)c1cnc(SCC(=O)Nc2ccc(N3CCOCC3)c(Cl)c2)nc1N	1%	8%	1%	-9%	-7%	33
CCOc1ccc(N2CC(O)=C(c3ccccc3)C2=N)cc1	2%	-3%	?	-13%[46.1 µM]	7%	-3
CCOC(=O)N1CCC(NC(=O)c2ccc3c(c2)N(Cc2ccc(F)cc2)CCS3)CC1	18µM*	6%	.	-1%	?	-25
CC1(C(=O)Nc2ccc3ccccc3c2)CCc2nc3ccccc3n21 (stereo unspecified)	.	.	.	.	.	22
CCOc1ccc(NC(=O)CN(C)C(=O)c2ccc3[nH]c4c(c3c2)CC(C)CC4)cc1OCC (stereo unspecified)	0.56µM*	-4%	0%	-6%	9%	.
CCOC(=O)c1ccc(NC(=S)N(CCCN2CCN(CC)CC2)Cc2ccco2)cc1	?	-2%	?	?	-6%	-35
O=C1NCCOC(=O)[C@@H](Cc2ccc(F)cc2)CC/C=C/C[C@H]1CC(=O)N(CCO)Cc1ccccc1	11µM*	-2%	.	.	?	-33
CCN1C(=NCCCOC(C)C)N[C@@H](CCc2ccccc2)[C@H](C(=O)OC)[C@H]1C	.	.	.	3%[14.2 µM]	.	.
COC(=O)c1ccc(-n2ccnc2)cc1	15%	-2%	0%	-1%[46.1 µM]	-8%	-28
CC(OCCN1CCCC1)(c1ccc(F)cc1)c1ccc(F)cc1	-16%	6%	2µM*	?	?	-6
COc1ccc2c(c1)c1ncn(Cc3ccco3)c(=O)c1n2C	11µM*	2%	-14%	?	-20%	-81*
O=C(c1ccccc1)N(Cc1nc2ccccc2c(=O)[nH]1)C1CCCC1	8%	-1%	2%	0%[46.1 µM]	-23%	-3
Cn1c2ccccc2c2cnn(CC(=O)NCCCN3CCN(c4ccccc4F)CC3)c(=O)c21	10µM*	1%	0%[46.1 µM]	-29%[46.1 µM]	-8%	-15
CCOc1ccc(/C=N/NS(=O)(=O)c2ccc(C)cc2)cc1OC	3%	1%	.	.	0%	19
COCCCNC(=O)Cc1c(C)c2c(cc(C)c3c(C(C)(C)C)coc32)oc1=O	11µM*	0%	.	.	-16%	-34
CC(C)Oc1ccc(CNC(=O)C(C)n2ccc3cc(S(=O)(=O)N4CCCCCC4)ccc32)cc1 (stereo unspecified)	.	.	-22%[46.1 µM]	.	15%	7
Cc1nn(-c2ccccc2)c2sc(C(=O)Nc3cccc(Cl)c3)cc12	.	.	-24%[46.1 µM]	2%[46.1 µM]	-21%	?
SMILES	HCV inhibitor	SARS PLpro yeast	Lassa entry inh	Marburg entry inh	FMDV antiviral	HCMV antiviral
Fc1ccc(NC(=S)Nc2ccc(Br)cc2)cc1	?	-34%	?	-38%	-6%	-79*
OCC1CCCN(c2ncnc3scc(-c4ccccc4)c23)C1 (stereo unspecified)	-12%	-2%	.	.	-19%	-63*
COc1cc(OC)cc(-c2cc3nc(C)c(CCC(=O)Nc4ccc(F)c(Cl)c4)c(C)n3n2)c1	.	.	-21%[46.1 µM]	?	32µM*	-62*
COc1ccccc1N1CCN(CCCCN2C(=O)CCC2=O)CC1	.	.	.	.	1%	.
Cc1ccc(C)c(S(=O)(=O)c2cn(C)c3cc(N4CCCCC4C)c(F)cc3c2=O)c1 (stereo unspecified)	.	.	-4%[46.1 µM]	.	-6%	-15
CCOC(=O)c1c(CSC(=N)N)n(-c2ccc(Br)cc2)c2cc(Br)c(OC(C)=O)cc12	?	-28%	?	13µM*	-18%	-38
CC(NC(=O)c1cc2sccc2n1Cc1ccc(F)cc1)c1ccccc1 (stereo unspecified)	.	.	-19%[46.1 µM]	-18%[46.1 µM]	0%	-85*
CS(=O)(=O)Nc1ccc(C2=NN(C(=O)c3ccco3)C(c3cccc(F)c3)C2)cc1 (stereo unspecified)	?	1%	?	11µM*	-14%	?
COC(=O)c1[nH]c(C)c(/C(O)=C2\C(=O)C(=O)N(CCN3CCOCC3)[C@H]2c2cccnc2)c1C	.	.	.	4%	.	.
CC(=O)N1N=C(c2ccccc2)CC1c1cn(Cc2ccccc2)c2ccccc12 (stereo unspecified)	25µM*	-19%	?	?	32µM*	-87*
CCOc1ccc(S(N)(=O)=O)cc1-c1nc2c(C(C)(C)C)nn(C)c2c(=O)[nH]1	?	1%	-23%	-2%[46.1 µM]	25%	-33
Cc1ccc(NC(=O)CSc2nn(-c3ccccc3)c(=S)s2)cc1S(=O)(=O)N(C)C	?	0%	?	7.3µM*	?	-78*
COc1ccc(NC(=O)CSc2nc(SC)ns2)cc1	-15%	-2%	-4%[46.1 µM]	?	29%	14
Cc1ccc([N+](=O)[O-])cc1S(=O)(=O)Nc1cccc(S(=O)(=O)Nc2ccccc2C(=O)O)c1	22%	5%	4%	-3%	-18%	26
Fc1ccc(CSc2ncnc3ccccc23)cc1	3%	-1%	-20%	?	3%	-68*
COc1ccccc1C(C)Nc1ccc(S(=O)(=O)N2CCN(C)CC2)cc1[N+](=O)[O-] (stereo unspecified)	11µM*	-8%	.	.	-13%	-9
O=C(N/N=C/c1cccc([N+](=O)[O-])c1)c1cccc(Br)c1	-8%	-4%	0%	-14%	16%	-11
C=CCN1C(=O)C2(CC(C)=C[C@@H](C)O2)c2c(Br)cccc21 (stereo partly specified)	.	.	.	26%[14.2 µM]	.	.
O=C1CCCN1CCC1CCCCN1Cc1nc(-c2cnccn2)no1 (stereo unspecified)	11%	-2%	.	.	-6%	-31
COc1ccc(Nc2nccc3c2cc(-c2ccccc2OC)n3C)cc1OC	.	.	.	.	.	-90*
CCC(=O)N1[C@@H]2c3ccc(C4=CCCCC4)c(=O)n3C[C@H]1[C@H](CO)[C@H]2C(=O)N[C@@H](C)c1ccccc1	.	.	.	.	.	-9
